Data as given in PubChem BioAssay.
The source made the active and inactive calls.

Columns and labels:
[1] = test system: Plasmodium falciparum Sir2 (PF13_0152, Sir2A); test: pfSir2 binders on small-molecule microarrays, primary screen, biochemical, small-molecule microarray, 635 nm fluorescence (AID 1098); settings: small-molecule microarray binding, fluorescence 635 nm; higher = more signal;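 also: score merges spot fluorescence intensity with its signal-to-noise ratio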
[2] = small-molecule microarray binders of probe aDKK1, primary screen, biochemical, biotinylated probe, 635/667 nm fluorescence (AID 1099); settings: higher = more signal;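 also: score merges 667nm spot fluorescence with signal to noise across triplicate slides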
[3] = small-molecule microarray binders of probe aCHRDL2, primary screen, biochemical, biotinylated probe, 635/667 nm fluorescence (AID 1100); settings: higher = more signal
[4] = splicing luciferase reporter signal modulators, primary screen, spliceosome inhibition project, cell-based, HEK293, splice +/- reporter (AID 1101); settings: luminescence, 24 h, higher = more signal, called active from +8 up or from −8 down;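 also: HEK293 cells carrying a splicing-competent luciferase reporter gene; test concentration not given here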
[5] = target: Fibroblast growth factor 10 (Homo sapiens) (UniProt O15520); test: FGF10 binders on small-molecule microarrays, primary screen, biochemical, small-molecule microarray, 635 nm fluorescence (AID 1102); settings: FGF10 binding, fluorescence 635 nm, higher = more signal
[6] = test system: glycogen synthase kinase-3 (GSK3A per assay name; protocol says GSK3B); test: GSK3 binders on small-molecule microarrays, primary screen, biochemical, small-molecule microarray, 635 nm fluorescence, GSK3A (AID 1103); settings: small-molecule microarray binding, fluorescence 635 nm; higher = more signal; also: the record names both GSK3A and GSK3B
[7] = target: Epidermal growth factor receptor (Homo sapiens) (UniProt P00533); test: EGFR binders on small-molecule microarrays, primary screen, biochemical, small-molecule microarray, 635 nm fluorescence (AID 1104); settings: EGFR binding, higher = more signal;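 also: score merges 667 nm emission intensity with spot signal to noise over triplicate slides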
[8] = target: Follistatin-related protein 3 (Homo sapiens) (UniProt O95633); test: FSTL3 binders on small-molecule microarrays, primary screen, biochemical, small-molecule microarray, 635 nm fluorescence (AID 1105); settings: FSTL3 binding, higher = more signal;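 also: score merges emission near 667 nm and signal to noise per printed spot across three slides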
[9] = target: Dickkopf-related protein 1 (Homo sapiens) (UniProt O94907); test: DKK1 binders on small-molecule microarrays, primary screen, biochemical, small-molecule microarray, 635 nm fluorescence scan (AID 1106); settings: DKK1 binding, higher = more signal;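 also: score merges emission near 667 nm with signal to noise over three replicate slides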
[10] = test system: Inhibin beta A chain (activin A); test: INHBA (activin A) binders on microarrays, primary screen, biochemical, small-molecule microarray, 635 nm fluorescence scan (AID 1107); settings: small-molecule microarray binding, higher = more signal;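 also: mouse activin A protein probed at 4.33 µg/mL on printed slides; score merges bound-protein fluorescence near 667 nm with spot signal-to-noise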
[11] = test system: Human papillomavirus type 1a protein E7 (residues 44-93); test: HPV1a E7 fragment binders on microarrays, primary screen, biochemical, small-molecule microarray, residues 44-93, 635 nm fluorescence (AID 1108); settings: small-molecule microarray binding, fluorescence 635 nm; higher = more signal;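 also: E7 fragment applied at 1 µg/mL in TBST for 1 h at 4 C; score combines spot fluorescence with its signal to noise ratio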
[12] = modulators of HCV replicon luciferase signal, primary screen, HCV replication inhibitor project, Huh7 cells, luciferase reporter (AID 1109); settings: 48 h, higher = more signal;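 also: huh7 hepatoma cells harbouring a luciferase neomycin HCV replicon reporter; luciferase luminescence as measure of HCV replicon replication; test concentration not given here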
[13] = target: Left-right determination factor 2 (Homo sapiens) (UniProt O00292); test: LEFTY2 binders on small-molecule microarrays, primary screen, biochemical, small-molecule microarray, 635 nm fluorescence scan (AID 1110); settings: LEFTY2 binding, higher = more signal
[14] = target: Calmodulin-1 (Homo sapiens) (UniProt P0DP23); test: CALM1 binders on microarrays, EGTA buffer, profiling panel, biochemical, small-molecule microarray, Cy5-labelled CALM1 (AID 1111); settings: Cy5-CALM1 binding fluorescence, higher = more signal;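 also: labelled calmodulin applied in Tris saline Tween buffer holding calcium plus EGTA and DTT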
[15] = target: Calmodulin-1 (Homo sapiens) (UniProt P0DP23); test: calcium-bound CALM1 binders on microarrays, profiling panel, artefact control for SMM control-protein annotation, biochemical, small-molecule microarray, Cy5-labelled CALM1, plus calcium (AID 1112); settings: Cy5-CALM1 binding fluorescence, higher = more signal;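 also: score merges spot fluorescence with signal to noise from triplicate slides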
[16] = small-molecule microarray binders of probe aWnt5a, primary screen, biochemical, biotinylated probe, 635/667 nm fluorescence (AID 1113); settings: higher = more signal;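 also: score merges 667 nm fluorescence intensity with signal-to-noise per printed feature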
[17] = small-molecule microarray binders of probe aShh, primary screen, biochemical, biotinylated probe, 635/667 nm fluorescence (AID 1114); settings: higher = more signal;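 also: probe is biotin-labelled aShh protein from a stem cell growth factor screen; measures binding of labelled protein to compounds printed on the slide; score merges feature fluorescence at 667 nm with signal-to-noise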
[18] = small-molecule microarray binders of probe aNog, primary screen, biochemical, biotinylated probe, 635/667 nm fluorescence (AID 1115); settings: higher = more signal;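 also: probe is biotinylated aNog protein used at 0.15 µg/mL for 1 h at 4 C; z-score combines 667 nm fluorescence of each spot with its signal to noise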
[19] = target: Torsin-1A-interacting protein 1 (Homo sapiens) (UniProt Q5JTV8); test: LAP1 binders from COS7 cell lysate, primary screen, small-molecule microarray, 635/667 nm fluorescence (AID 1116); settings: COS7-hLAP1 lysate binding, 635 nm fluorescence, higher = more signal
[20] = target: Alpha-bungarotoxin (Bungarus multicinctus) (UniProt P60615); test: alpha-bungarotoxin binders on microarray, profiling panel, artefact control for SMM control protein annotation, biochemical, small-molecule microarray, Alexa647 label, 635/667 nm fluorescence (AID 1117); settings: alpha-BTX-A647 binding fluorescence, higher = more signal
Chain of Alpha-bungarotoxin (Bungarus multicinctus) (P60615 whole entry, looked up): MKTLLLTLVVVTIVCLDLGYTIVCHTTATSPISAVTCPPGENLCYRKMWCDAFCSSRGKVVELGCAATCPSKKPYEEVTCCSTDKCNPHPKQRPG

Chain of Dickkopf-related protein 1 (Homo sapiens) (O94907 whole entry, looked up): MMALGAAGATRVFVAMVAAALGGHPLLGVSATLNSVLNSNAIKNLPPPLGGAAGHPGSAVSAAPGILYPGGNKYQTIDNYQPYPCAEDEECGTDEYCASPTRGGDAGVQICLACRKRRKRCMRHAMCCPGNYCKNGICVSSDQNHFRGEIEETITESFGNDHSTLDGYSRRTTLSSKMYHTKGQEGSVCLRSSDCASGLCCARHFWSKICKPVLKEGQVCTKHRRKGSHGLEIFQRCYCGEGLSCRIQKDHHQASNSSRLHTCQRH
Chain of Fibroblast growth factor 10 (Homo sapiens) (O15520 whole entry, looked up): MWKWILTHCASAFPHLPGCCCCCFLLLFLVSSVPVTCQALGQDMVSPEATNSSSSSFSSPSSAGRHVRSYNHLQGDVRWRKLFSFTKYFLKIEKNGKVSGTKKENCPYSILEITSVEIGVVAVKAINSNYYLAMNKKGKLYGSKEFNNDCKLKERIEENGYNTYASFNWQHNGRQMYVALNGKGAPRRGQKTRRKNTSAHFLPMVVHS
Chain of Torsin-1A-interacting protein 1 (Homo sapiens) (Q5JTV8 whole entry, looked up): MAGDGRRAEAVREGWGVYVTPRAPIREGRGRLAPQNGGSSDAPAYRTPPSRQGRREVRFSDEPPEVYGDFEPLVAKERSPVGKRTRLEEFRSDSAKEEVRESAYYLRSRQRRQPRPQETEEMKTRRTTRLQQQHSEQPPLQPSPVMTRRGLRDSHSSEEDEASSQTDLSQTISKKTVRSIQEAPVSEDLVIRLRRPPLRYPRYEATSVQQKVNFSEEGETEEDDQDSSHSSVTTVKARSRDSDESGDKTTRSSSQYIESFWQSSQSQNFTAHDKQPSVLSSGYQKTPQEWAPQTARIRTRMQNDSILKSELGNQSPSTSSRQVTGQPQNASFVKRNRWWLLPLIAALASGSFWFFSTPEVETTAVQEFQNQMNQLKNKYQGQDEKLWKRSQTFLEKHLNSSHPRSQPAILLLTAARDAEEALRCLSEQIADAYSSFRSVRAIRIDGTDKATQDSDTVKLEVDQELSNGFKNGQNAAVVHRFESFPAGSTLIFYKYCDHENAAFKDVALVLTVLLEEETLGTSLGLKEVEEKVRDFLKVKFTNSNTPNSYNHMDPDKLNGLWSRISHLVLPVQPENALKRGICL
Chain of Follistatin-related protein 3 (Homo sapiens) (O95633 whole entry, looked up): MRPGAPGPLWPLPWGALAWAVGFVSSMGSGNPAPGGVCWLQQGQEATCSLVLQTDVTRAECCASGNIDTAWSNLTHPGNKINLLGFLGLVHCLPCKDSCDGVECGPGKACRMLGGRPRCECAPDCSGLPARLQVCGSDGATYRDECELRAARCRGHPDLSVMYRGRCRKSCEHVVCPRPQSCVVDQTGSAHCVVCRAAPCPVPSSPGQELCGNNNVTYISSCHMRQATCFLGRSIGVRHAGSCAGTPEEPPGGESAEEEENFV
Chain of Left-right determination factor 2 (Homo sapiens) (O00292 whole entry, looked up): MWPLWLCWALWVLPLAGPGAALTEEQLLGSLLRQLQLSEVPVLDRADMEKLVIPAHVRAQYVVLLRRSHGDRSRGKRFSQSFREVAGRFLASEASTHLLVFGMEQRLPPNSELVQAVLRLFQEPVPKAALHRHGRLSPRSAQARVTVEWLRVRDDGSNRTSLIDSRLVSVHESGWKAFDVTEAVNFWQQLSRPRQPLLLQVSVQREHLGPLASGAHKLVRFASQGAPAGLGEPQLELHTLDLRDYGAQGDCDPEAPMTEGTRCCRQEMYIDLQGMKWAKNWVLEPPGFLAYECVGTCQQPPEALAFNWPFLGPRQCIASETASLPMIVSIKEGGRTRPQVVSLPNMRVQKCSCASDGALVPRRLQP
Chain of Epidermal growth factor receptor (Homo sapiens) (P00533 whole entry, looked up): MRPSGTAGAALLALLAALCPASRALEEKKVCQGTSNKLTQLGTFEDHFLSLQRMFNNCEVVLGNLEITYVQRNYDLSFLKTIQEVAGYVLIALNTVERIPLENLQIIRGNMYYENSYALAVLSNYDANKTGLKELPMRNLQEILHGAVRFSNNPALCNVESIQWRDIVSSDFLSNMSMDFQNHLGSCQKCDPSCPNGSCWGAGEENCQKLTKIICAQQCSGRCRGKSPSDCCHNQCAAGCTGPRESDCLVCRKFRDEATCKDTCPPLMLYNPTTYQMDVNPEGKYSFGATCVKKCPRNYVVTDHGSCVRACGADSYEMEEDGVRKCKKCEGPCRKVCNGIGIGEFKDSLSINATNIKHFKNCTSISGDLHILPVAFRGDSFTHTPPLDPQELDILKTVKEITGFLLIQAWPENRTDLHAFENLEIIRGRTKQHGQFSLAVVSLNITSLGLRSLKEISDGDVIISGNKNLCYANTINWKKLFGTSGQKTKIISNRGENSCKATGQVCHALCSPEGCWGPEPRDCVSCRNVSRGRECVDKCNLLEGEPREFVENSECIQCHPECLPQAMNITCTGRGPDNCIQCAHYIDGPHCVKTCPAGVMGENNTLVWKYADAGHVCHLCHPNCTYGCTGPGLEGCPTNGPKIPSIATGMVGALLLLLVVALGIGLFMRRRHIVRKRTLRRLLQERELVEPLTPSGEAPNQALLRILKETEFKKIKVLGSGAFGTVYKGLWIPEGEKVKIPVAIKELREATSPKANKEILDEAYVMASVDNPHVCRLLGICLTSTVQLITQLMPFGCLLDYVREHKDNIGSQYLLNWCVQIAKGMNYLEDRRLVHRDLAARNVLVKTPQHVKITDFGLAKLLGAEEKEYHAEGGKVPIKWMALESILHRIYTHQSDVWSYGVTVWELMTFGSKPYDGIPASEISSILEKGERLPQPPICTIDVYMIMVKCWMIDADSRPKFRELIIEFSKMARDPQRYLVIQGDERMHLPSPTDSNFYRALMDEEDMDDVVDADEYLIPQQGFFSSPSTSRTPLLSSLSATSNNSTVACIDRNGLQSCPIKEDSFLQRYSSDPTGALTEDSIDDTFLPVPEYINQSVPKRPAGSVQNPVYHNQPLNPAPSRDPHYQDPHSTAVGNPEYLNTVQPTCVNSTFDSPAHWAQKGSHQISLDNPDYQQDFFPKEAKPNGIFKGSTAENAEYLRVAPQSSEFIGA

Row | SMILES | composite z-score [1] | composite z-score [2] | composite z-score [3] | z-score [4] | composite z-score [5] | composite z-score [6] | composite z-score [7] | composite z-score [8] | composite z-score [9] | composite z-score [10] | composite z-score [11] | z-score [12] | composite z-score [13] | composite z-score [14] | composite z-score [15] | composite z-score [16] | composite z-score [17] | composite z-score [18] | composite z-score [19] | composite z-score [20]
1 | COCCOC(=O)N1C(=O)[C@@]2(c3cc(C#CC4=CCCCC4)ccc31)[C@H](C(=O)N1CCc3cc(OC)c(OC)cc3C1)[C@H]1C(=O)O[C@H](c3ccccc3)[C@H](c3ccccc3)N1[C@@H]2c1ccc(OCCO)cc1 | 0.563 | 0.0129 | -0.134 | 0.342 (inactive) | 1.3 | 1.3 | 0.649 | 1.03 | 0.8 | 0.706 | 1.07 | -0.44 | 0.744 | 0.526 | 0.269 | 0.048 | -0.428 | 0.575 | 0.929 | 1.07
2 | COCCOC(=O)N1C(=O)[C@@]2(c3cc(C#CC4=CCCCC4)ccc31)[C@H](C(N)=O)[C@H]1C(=O)O[C@H](c3ccccc3)[C@H](c3ccccc3)N1[C@@H]2c1ccc(OCCO)cc1 | 0.497 | -0.504 | -0.091 | 0.497 (inactive) | 1.31 | 1.1 | 0.0883 | 1.22 | 0.553 | 0.052 | -0.71 | -2.5 | 0.331 | -0.822 | -0.919 | -0.124 | 0.049 | 0.299 | 0.855 | 1.56
3 | C=CC[C@@]1(C(=O)NCc2ccccc2)N=C(c2ccc(OCCCO)cc2)O[C@@H]1c1ccccc1N=[N+]=[N-] | 0.888 | 0.925 | 1.02 | -1.35 (inactive) | 1.22 | -0.119 | -0.104 | 0.751 | -0.295 | 0.817 | 1.25 | -0.874 | -0.258 | 1.17 | 0.399 | 0.0839 | 0.171 | 1.74 | 1.44 | 1.82
4 | CCOC(=O)C[C@H]1[C@H](OC(=O)c2ccc(C(=O)c3ccccc3)cc2)[C@@H](NC(=O)c2ccc(-c3ccccc3)cc2)c2cc(OCCCO)ccc2N1C(=O)c1ccccc1 | 0.82 | -0.222 | -0.387 | 0.475 (inactive) | 0.994 | 0.477 | 0.515 | 0.723 | 0.321 | -0.144 | 1.3 | -1.1 | 0.342 | 0.228 | -0.119 | 0.193 | -0.0709 | -0.632 | 0.191 | 0.706
5 | COCCOC(=O)N1C(=O)[C@@]2(c3cc(C#Cc4ccc(OC)cc4)ccc31)[C@H](c1ccc(O)cc1)N1[C@H](c3ccccc3)[C@H](c3ccccc3)OC(=O)[C@H]1[C@@H]2C(=O)NC[C@H](O)c1ccccc1 | 1.47 | -0.0755 | -0.378 | -1.68 (inactive) | 1.42 | 1.31 | 0.769 | 1.4 | 0.811 | 0.113 | 1.44 | -2.2 | 0.598 | 1.18 | -0.209 | 0.0809 | 0.692 | -0.467 | 0.681 | 1.54
6 | C=CCNC(=O)[C@@H]1[C@H]2C(=O)O[C@H](c3ccccc3)[C@H](c3ccccc3)N2[C@H](c2ccc(OCCO)cc2)[C@@]12C(=O)Nc1ccc(C#CCCO)cc12 | 1.7 | -0.0674 | 0.456 | -1.09 (inactive) | 1.22 | 1.27 | 0.652 | 1.42 | 1.12 | 1.26 | 1.32 | -1.36 | 1.28 | 1.44 | -0.0758 | 0.452 | 2.63 | 2.4 | 2.12 | 1.68
7 | CC(C)(C)OC(=O)CC[C@]1(C(=O)NCC(O)CO)COC(c2ccc(OCCCO)cc2)=N1 (stereo not given in full) | 0.304 | 0.747 | 0.788 | 0.646 (inactive) | 0.145 | 0.435 | -0.172 | -0.952 | -1.01 | 0.173 | 1.31 | -0.105 | -0.455 | 1.5 | 0.834 | -0.0512 | 0.275 | 0.592 | 1.7 | 1.88
8 | O=C(NCc1ccccc1)[C@@H]1c2ccccc2C(=O)N(CC23CC4CC(CC(C4)C2)C3)[C@H]1c1ccc(CO)cc1 | 1.6 | -0.654 | -0.524 | 0.152 (inactive) | 0.971 | 1.31 | 0.603 | 1.43 | 0.593 | 0.147 | 1.36 | -1.96 | 0.567 | 0.237 | -0.831 | -0.0957 | -0.0337 | -0.584 | 0.575 | 0.645
9 | C=CCN(Cc1ccccc1)C(=O)C(c1cccs1)N(CCOCCO)C(=O)/C=C\C(=O)O (stereo not given) | 0.342 | 0.179 | 0.251 | -1.62 (inactive) | -2.23 | -0.869 | -2.04 | -1.27 | -2.6 | -2.43 | -0.762 | 0.448 | -2.24 | -0.512 | 0.446 | -0.256 | -0.0035 | -0.0712 | -1.45 | -1.82
10 | O=C1C2C=CC(C(O)C3CCCCC3)N(Nc3ccc([N+](=O)[O-])cc3)C2C(=O)N1c1ccccc1 (stereo not given) | 1.26 | -0.236 | 0.783 | -1.04 (inactive) | -0.901 | 1.31 | -1.54 | -0.677 | -1.49 | -1.28 | 1.37 | -0.057 | -1.4 | 1.16 | 0.164 | -0.0944 | -0.0035 | 0.283 | 0.721 | 1.96
11 | CCCC=C(CCC)[C@@H](NS(=O)(=O)c1cccs1)c1ccc(C(=O)OC)cc1 | 0.565 | 0.922 | 1.18 | 3.75 (inactive) | 0.77 | 1.19 | -0.122 | 0.622 | -0.569 | -0.0034 | 1.37 | -2.93 | -0.452 | 1.6 | 0.85 | 0.105 | 0.605 | 1.41 | 0.554 | 1.24
